# VACV mCherry inh: vaccinia inhibition (mCherry reporter) | Vaccinia virus mCherry reporter infection, fluorescence | Potency, µM (series often up to 36.5 µM), usual class: inhibitors | hit rate 0.63% among 310,000; calls by dose curve; tested in A549 cells; note: nearly all actives have a fitted effect of over 35% in size
# Vaccinia Venus: inhibitors of vaccinia virus (Venus reporter) | Vaccinia virus Venus reporter expression, fluorescence | Potency, µM (titrated, usually from 36.5 µM), hits mostly inhibitors | hit rate 0.46% among 330,000 | AID 720580; calls by dose curve; tested in A549 cells; note: nearly all actives have a fitted effect of over 30% in size
# LASV entry inh: inhibitors of Lassa virus binding or cell entry; Lassa virus pseudotype entry inhibition, cell reporter; Potency, µM (top dose mostly 37.9 µM), most hits filed as inhibitors; hit rate 1.2% among 300,000; calls by dose curve; tested in HEK293 cells; note: nearly all actives have a fitted effect of over 50% in size
# MARV entry inh: Marburg virus entry inhibition. Marburg virus pseudotyped entry inhibition, cell reporter. Potency, µM (doses to about 37.8 µM), most hits filed as inhibitors. hit rate 1.8% among 300,000; calls by dose curve; tested in HEK293 cells
# HCMV antiviral: human cytomegalovirus inhibition | hit rate 4.5% among 410,000 | activity change, negative = inhibition, % at 57.5 µM | HFF cells, HCMV-luciferase reporter, 72 h; active compounds read low; in the data active = activity change below about -60%; inconclusive = no clear call, values can overlap the other calls; inactive = above about -39%
#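 Screen run at 2 compound doses on HFFs infected with reporter HCMV, MOI 1 PFU/cell. Luciferase activity from cell lysates at 72 h post infection gave inhibition relative to buffer-only and Salinomycin wells.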
# HCV inhibitor: HCV inhibition. Huh7.5.1 HCVcc-Cre infection, luciferase reporter, 44 h. Potency, µM (doses to about 41.8 µM), most hits filed as inhibitors. hit rate 3.4% among 340,000. AID 651820; active = well fitted inhibition curve with a large enough effect; inconclusive = small, poorly fitted or top-dose-only effect, or another doubt; inactive = no such curve, though single readings can be large or run the other way
#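 Seed cells (1,000/well) for 4 h; treat with compound and infect with HCVcc-Cre, moi about 0.5. Incubate 44 h, then detect luciferase activity.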
# A number is an active result; - = inactive; ? = inconclusive; . = not tested or not shown. Only some compounds are listed: those with a hit (about 7.8% of all), similar ones and a draw of the others.
SMILES,VACV mCherry inh,Vaccinia Venus,LASV entry inh,MARV entry inh,HCMV antiviral,HCV inhibitor
CCCN(CCC)c1ccc(/C=C/c2ccnc3ccccc23)cc1,-,-,.,.,.,.
Cc1ccc(N(CC(=O)Nc2cc(Cl)ccc2Oc2ccccc2)S(C)(=O)=O)c(C)c1,.,?,?,?,-,11.2µM
COCCNC(=S)N1CCC(C(=O)c2ccc(Cl)cc2)CC1,-,-,.,.,-,.
O=C(NCC1Cc2cc(-c3cncnc3)cc(Cl)c2O1)c1cccc(Cn2cccn2)c1 (configuration not stated),-,-,.,.,.,.
C=CCn1c(C)cc(C(=O)CSc2nc3ccccc3o2)c1C,.,.,-,13µM,?,22µM
Cc1ccc(-c2cc(-c3ccc(C)cc3)[n+](C)o2)cc1,-,-,12µM,3.5µM,-103,8.9µM
COc1ccccc1NC(=O)Cn1c(=O)oc2cc(S(=O)(=O)NCc3ccccc3)ccc21,-,-,.,-,-,.
COC(=O)c1cc(S(=O)(=O)NCC2CCN(Cc3ccc(F)cc3)CC2)c[nH]1,-,-,-,-,-,-
COC(=O)c1cc2oc(C)cc2n1Cc1ccc(Cl)cc1,-,-,-,.,-,.
Fc1ccc(Nc2nc(-c3ccncc3)nc3ccccc23)cc1F,.,.,-,7.08µM,-,11.2µM
CC(=O)c1cc2ccccc2c2ccccc12,-,-,.,.,.,.
C[C@@H](C(=O)NCc1c(F)cccc1Cl)N1C(=O)N2CCc3c([nH]c4ccccc34)[C@@]2(C)C1=O,-,-,.,.,-,11µM
CCCC12CN3CC(CCC)(CN(C1)C3c1c[nH]c3ccccc13)C2=O (configuration not stated),-,-,-,.,-,.
CC(O)(COc1ccccc1)c1ccc2c(c1)CN(C/C=C/c1ccco1)CCO2 (configuration not stated),-,-,.,.,.,.
Cc1ccc2nc(-c3ccc(NC(=O)COC(=O)c4ccc([N+](=O)[O-])o4)cc3)sc2c1,-,-,7.1µM,4µM,?,-
CC(C)(C)c1ccc(-c2n[nH]c(=S)n2C2CCCC2)cc1,.,.,?,?,-91,?
O=C1C2=C(Nc3ccccc3SC2c2ccc(C(F)(F)F)cc2)c2ccccc21 (configuration not stated),?,?,?,?,-99,.
O=C(NCC(O)c1ccccc1)c1ccc(Cl)c(S(=O)(=O)N2CCCCC2)c1 (configuration not stated),-,-,-,-,?,10µM
COC(C(=O)Nc1ccc(S(=O)(=O)Nc2cccc3ccccc23)cc1)c1ccccc1 (configuration not stated),-,-,?,-,-88,-
O=C(c1cccc(S(=O)(=O)N2CCN(c3ccccc3)CC2)c1)N1CCCC(C(F)(F)F)C1 (configuration not stated),-,-,?,?,-91,?
COc1ccc(N2CCN(C(=O)C(C)n3nc(C)c4sc5ccccc5c4c3=O)CC2)cc1 (configuration not stated),-,-,?,?,-,.
c1ccc(C2CCC(N3CCN(c4ccccc4)CC3)CC2)cc1 (configuration not stated),-,-,2.82µM,?,.,?
Cc1c(C(=O)NCc2cccc(F)c2)sc2ncnc(NCC3CCCO3)c12 (configuration not stated),-,-,.,.,.,.
Nc1nc(Cl)nc2c1ncn2C1CC(O)C(CO)O1 (configuration not stated),2.51µM,?,.,.,-,-
Cc1ccc(Nc2c3c(nc4ccccc24)CCC3)cc1F,10µM,?,-,?,?,.
SMILES,VACV mCherry inh,Vaccinia Venus,LASV entry inh,MARV entry inh,HCMV antiviral,HCV inhibitor
Cc1ccc(Sc2ncnc3onc(C)c23)cc1,-,-,-,?,-,-
N=c1c2c(ncn1Cc1ccco1)Oc1ccc3ccccc3c1C2c1ccccc1 (configuration not stated),?,?,?,9.2µM,-,?
COc1cccc(CN2CCCC(c3nc(-c4ccncc4)ncc3-c3ccccc3C)C2)c1O (configuration not stated),-,-,.,.,.,.
COc1cc(SC#N)ccc1N=Cc1c(C)[nH]n(-c2ccc(C)c(C)c2)c1=O,-,-,11µM,?,-65,?
COc1cc2c(cc1NC(=O)CN1C(=O)NC3(CCc4ccccc43)C1=O)oc1ccccc12 (configuration not stated),10µM,?,?,12µM,-,?
O=C1c2ccccc2NC(c2ccc(Br)s2)N1O (configuration not stated),.,.,.,.,-75,?
COc1cc([C@@H]2C(C#N)=C(N)Oc3cc(C)n(CCN4CCOCC4)c(=O)c32)cc(OC)c1OC,.,.,.,-,.,.

# High-throughput results (PubChem)
